# Source: PubChem BioAssay (NCATS)
# Several values for one entry are separate records, joined by “and”; a condition that tells them apart may be missing. Equal entries are not always repeated. Inconclusive results are not listed. Activity calls are given as the source filed them. Calls follow the shape of the dose curve; as a rule, active = well fitted activation curve with a large enough effect; inconclusive = small, poorly fitted or top-dose-only effect; inactive = no such curve, though single readings can be large or run the other way.
# Target: Cellular tumor antigen p53 (Homo sapiens) (UniProt P04637)
# Test: Primary qHTS for small molecule compounds that upregulate eGFP-tagged delta133p53alpha (in N-terminal) cells. (AID 2060322); also: nearly all actives have a fitted effect of over 75% in size;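 as to activation: cells pre-induced with doxycycline then dosed without doxycycline; series mostly up to about 56 µM; 0% = DMSO vehicle and 100% = reference activator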
# Conditions: NCI-H358 eGFP-delta133p53alpha fluorescence, 24 h; activation: active compounds read high
# Summary of the method: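 NCI-H358 cells pre-induced 24 h with 10 ng/ml doxycycline for eGFP-delta133p53alpha, plated dox-free and exposed 24 h at 37C to titrated compounds. Fixed, Hoechst-stained; gated GFP peak intensity by laser scanning cytometry, normalized to DMSO (0%) and 57.5 uM 5-azacytidine (100%).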
# Potency is read from the fitted curve at half-maximal effect.
# Cellular tumor antigen p53 (Homo sapiens), sequence (P04637 whole entry, looked up): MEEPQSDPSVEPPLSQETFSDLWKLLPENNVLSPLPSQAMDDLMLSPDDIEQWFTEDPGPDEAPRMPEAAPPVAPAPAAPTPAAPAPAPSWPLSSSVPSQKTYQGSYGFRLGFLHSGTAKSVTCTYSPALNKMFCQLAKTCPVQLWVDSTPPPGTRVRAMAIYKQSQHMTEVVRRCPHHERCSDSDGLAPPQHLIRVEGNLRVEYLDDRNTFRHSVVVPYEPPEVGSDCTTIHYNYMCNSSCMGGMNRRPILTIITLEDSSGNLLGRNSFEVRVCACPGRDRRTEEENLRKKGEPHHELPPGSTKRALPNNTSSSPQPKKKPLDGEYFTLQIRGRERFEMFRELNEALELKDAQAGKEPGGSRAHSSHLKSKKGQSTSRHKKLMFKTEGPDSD
SMILES,activation,Potency
CN1[C@H]2C[C@H](OC(=O)[C@H](CO)c3ccccc3)C[C@@H]1[C@@H](O)C2,1.67% (inactive),–
C=C1C2(C)CC3C(C)(O)C4=CC(=O)OC(C)(C)C4=CCC3(C)C13C(=O)OC(C)C3(O)C2=O (centres undefined),-0.763% (inactive),–
COc1cc(O)c2c(c1)/C=C/C[C@@H](O)[C@@H](O)C(=O)CCC[C@H](C)OC2=O,-12.2% (inactive),–
C=C[C@H]1CN2CCC1C[C@H]2[C@H](O)c1ccnc2ccccc12 (some centres undefined),-2.33% (inactive),–
CC1=CC2/C=C(\C)CCC(O)C3OC(C)(C)OC3CC(=O)OC23C(=O)NC(CC(C)C)C3C1C (centres undefined),6.87% (inactive),–
C=C[C@H]1CN2CC[C@H]1C[C@@H]2[C@@H](O)c1ccnc2ccccc12,3.57% (inactive),–
C[C@]12CC[C@H](O[C@@H]3O[C@H](CO)[C@@H](O)[C@H](O)[C@H]3O)CC1CC[C@@H]1C2CC[C@]2(C)[C@@H](C3=CC(=O)OC3)CC[C@]12O (some centres undefined),–,11.7 µM (active)
OCc1nnc2n1-c1ccc(Cl)cc1C(c1ccccc1Cl)=NC2,-3.67% (inactive),–
COC1C=CC23c4cc5c(cc4COC2(O)CN(C)C3C1)OCO5 (centres undefined),-5.36% (inactive),–
C=C(C)[C@@]12O[C@@H]1[C@@]1(C)C(=C[C@H]2O)CC[C@@H](O)[C@@H]1C,8.4% (inactive),–
Cc1cccc(NC(=O)c2ccc(C(F)(F)F)cc2C(=O)O)n1,1% (inactive),–
CC1=CC2(O)/C=C/C(C)(O)C(O)C(O)/C=C/C(=O)OC23C(=O)NC(CC(C)C)C3C1C (centres undefined),0.763% (inactive),–
O=C(N[C@H]1CN2CCC1CC2)c1cc2cccc(Cl)c2s1,38.7% (inactive),–
CC(=O)OC[C@]12C[C@H](O)C(C)=C[C@H]1O[C@@H]1[C@H](O)[C@@H](O)[C@@]2(C)[C@]12CO2,–,6.59 µM (active)
CC1=C[C@H]2O[C@@H]3[C@H](O)[C@@H](O)[C@](C)([C@@]2(CO)C[C@@H]1O)[C@]31CO1,–,7.57 µM (active)
C=C(CO)C(=O)O[C@H]1C/C(C)=C/CC/C(CO)=C/[C@H]2OC(=O)C(=C)[C@H]12,-16.8% (inactive),–
COCC(C(=O)OC1CC2CCC(C1)N2C)c1ccccc1 (centres undefined),4.33% (inactive),–
CCCC[N+]1(C)[C@@H]2CC(OC(=O)[C@H](CO)c3ccccc3)C[C@H]1[C@@H]1O[C@@H]12 (some centres undefined),-28.8% (inactive) and -9.82% (inactive),–
Oc1ccc2c3c1O[C@H]1[C@H](N(CCCl)CCCl)CC[C@@]4(O)[C@@H](C2)N(CC2CC2)CC[C@]314,-14.3% (inactive),–
CC12CCC3C(CCC4(O)CC(O)CCC34C=O)C1(O)CCC2C1=CC(=O)OC1 (centres undefined),–,10.7 µM (active)

SMILES,activation,Potency
C/C=C(\C)C(=O)OC1CC2C(CC=C3CC(OC4CC(OC)C(OC5CC(OC)C(OC6CC(OC)C(OC7CC(OC)C(O)C(C)O7)C(C)O6)C(C)O5)C(C)O4)CCC32C)C2(O)CCC(C(C)=O)C12C (centres undefined),-6.11% (inactive),–
Fc1cc(F)c2c(c1)[C@H]1C=CC[C@H]1C(c1cccnc1)N2 (some centres undefined),2.39% (inactive),–
C/C=C(\C)C(=O)OC1C(C)OC(OC2C(C)OC(OC3CCC4(C)C(=CCC5C4CCC4(C)C(C(C)OC6OC(COC7OC(CO)C(O)C(O)C7O)C(O)C(O)C6O)CCC54O)C3)CC2OC)C(O)C1OC (centres undefined),0.763% (inactive),–
CCOC(=O)c1ncn2c1CN(C)C(=O)c1c(I)cccc1-2,7.67% (inactive),–
O=C1Nc2ccc3ncsc3c2/C1=C/c1cnc[nH]1,–,2.39 µM (active)
CC(C)C1(OO)C=C2C(=O)CC3C(C)(C(=O)O)CCCC3(C)C2CC1 (centres undefined),11.5% (inactive),–
CCCN(CCC)CCc1ccc(OC)c(OCCc2ccccc2)c1,-1% (inactive),–
CCOC(=O)c1ccnc2cc(C(OCCN3CCCCC3)c3ccccc3Cl)sc12 (centres undefined),-5.67% (inactive),–
C[C@H]1CCC[C@H](O)CCC/C=C/c2cc(O)cc(O)c2C(=O)O1,-13% (inactive),–
CN1CCc2cc3c(cc2C1C1OC(=O)c2c1ccc1c2OCO1)OCO3 (centres undefined),-26% (inactive),–
CN1C(=O)N(c2ccc(C#N)c(C(F)(F)F)c2)C(=O)[C@]1(CO)c1ccccc1,17% (inactive),–
COc1ccc2c3c([nH]c2c1)C(C=C(C)C)N1C(=O)C2CCCN2C(=O)C1C3 (centres undefined),-3.82% (inactive),–
C[C@]12CC[C@H](O[C@@H]3O[C@H](CO)[C@@H](O)[C@H](O)[C@H]3O[C@@H]3O[C@H](CO)[C@@H](O)[C@H](O)[C@H]3O)CC1=CC[C@@H]1[C@@H]2CC[C@]2(C)[C@@H](C3=CC(=O)OC3)CC[C@]12O,8.93% (inactive),–
CCC1CN2CCc3cc(OC)c(OC)cc3C2CC1CC1=NCCc2cc(O)c(OC)cc21 (centres undefined),23.2% (inactive),–
C[C@]12CC[C@@H](O)C[C@H]1CC[C@@H]1[C@@H]2CC[C@]2(C)C(=O)CC[C@@H]12,3.67% (inactive),–
CC(C)(C)[C@]1(O)C[C@@H]2OC(=O)C[C@@]23C(=O)O[C@@H]2OC(=O)[C@@H](O)[C@]213,-1.79% (inactive),–
CC1CCCC(O)CC(=O)Cc2cc(O)cc(O)c2C(=O)O1 (centres undefined),7.63% (inactive),–
CC1=C[C@H]2O[C@@H]3C[C@H]4OC(=O)/C=C/C=C/C(=O)OCC/C(C)=C/C(=O)OC[C@@]2(CC1)[C@]4(C)[C@]31CO1,–,0.0165 µM (active)
CC12CCC3C(C1)c1c(cc(O)c(C(=O)c4ccccc4)c1OC3(C)C)O2 (centres undefined),-17.6% (inactive),–
